Measurements from PubChem BioAssay AID431 (Sanford-Burnham Center for Chemical Genomics, 2006).
Out of some 63,000 compounds screened, about 1,100 (1.7%) were called active.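 Rule for the calls: active = compounds whose percent cytotoxicity in the single-dose primary screen, scaled between solvent and toxic-drug controls, exceeds 50; inactive = the rest.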 The full list was thinned out, with actives kept by preference. Potency and affinity values are given separately.

Experiment: cytotoxicity in KRAS-transformed pancreatic duct cells, primary screen, cell-based, fluorescence, HTS (AID 431);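 note: 0% = DMSO solvent wells and 100% = doxorubicin-treated wells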
Details: HPDE-C7K KRASV12 cells, Alamar Blue viability, 48 h; at 10 µM; active compounds read high

Row | SMILES | cytotoxicity
1 | COc1ccc(CCNC(=O)CSc2nnc(-c3cccc(C)c3)o2)cc1OC | -3.4% (inactive)
2 | COc1ccc(CNC(=O)C2CC(c3ccc(F)cc3)=NO2)cc1 (stereo not drawn) | 1.6% (inactive)
3 | O=c1c2ccccc2nc(SCc2ccccc2)n1Cc1ccco1 | -7% (inactive)
4 | O=C(Nc1ccccc1C(=O)O)c1ncn[nH]1 | -10% (inactive)
5 | N#C/C(=C\c1ccco1)Sc1nc2ccccc2s1 | 43.6% (inactive)
6 | CCCOc1ccccc1C1CC(=O)NC2=C1C(=O)CCC2 (stereo not drawn) | 36.3% (inactive)
7 | CCOC(=O)c1ccccc1NC(=O)CN(c1ccccc1OC)S(C)(=O)=O | -1.1% (inactive)
8 | Cc1ccc(NC(=O)c2ccc(OC(=O)c3ccco3)cc2)cc1 | -14.7% (inactive)
9 | COCCn1c(SCC(=O)N2CCCCC2)nc2ccccc2c1=O | 4.9% (inactive)
10 | CN1CCN(C(=O)c2ccc3ccccc3c2)CC1 | -8.1% (inactive)
11 | COc1ccc(OC)c(C(O)c2coc3ccc(O)c(CN4CCOCC4)c23)c1 (stereo not drawn) | 5.9% (inactive)
12 | Nc1ccc2c(c1)-c1ccccc1S(=O)(=O)N2 | 16.8% (inactive)
13 | COc1cccc(C2CC(c3ccc(C)cc3)Nc3nc(N)nn32)c1 (stereo not drawn) | 1.4% (inactive)
14 | COC(=O)c1ccc2[nH]c(C)cc(=O)c2c1 | -3.5% (inactive)
15 | CC1(C(=O)NC2CCCC2)CCC(=O)N1CCC1=CCCCC1 (stereo not drawn) | -21.1% (inactive)
16 | Cc1c(NC(=O)c2ccc(=O)oc2)c(=O)n(-c2ccccc2)n1C | -10.4% (inactive)
17 | O=C(Nc1nc2ccccc2n1CCN1CCCC1)c1ccc(Cl)cc1 | 62.1% (active)
18 | FC(F)C(F)(F)C(F)(F)C(F)(F)c1cc(-c2ccccc2)n[nH]1 | 82.9% (active)
19 | CCCC(=O)NCCCCNC(=O)CCC | -12.2% (inactive)
20 | CCc1nc2oc3cc(OC)ccc3c(=O)c2c(=O)n1Cc1ccco1 | -11.3% (inactive)
21 | CCn1ncc(C2=NOC(C(=O)NCc3ccc(Cl)cc3)C2)c1C (stereo not drawn) | 59.3% (active)
22 | COc1cc(C2C(C(C)=O)=C(O)C(=O)N2CCc2ccc(OC)c(OC)c2)ccc1O (stereo not drawn) | 1.7% (inactive)
23 | CCCOCCOC(=O)c1[nH]c2c(c1C)C(=O)CC(c1cc(OC)ccc1OC)C2 (stereo not drawn) | 53.5% (active)
24 | COC(=O)/C=C1\NCCSC1=O | 35.9% (inactive)
25 | Cc1cc(NCCN2CCOCC2)n2ncc(-c3ccc(Cl)cc3)c2n1 | 17% (inactive)

Row | SMILES | cytotoxicity
26 | Cc1ccc(Nc2nc(N)nc(CN3CCN(c4ccccc4)CC3)n2)cc1Cl | 54.7% (active)
27 | Cc1nc(NC2=NCN(Cc3ccc4c(c3)OCO4)CN2)nc2ccccc12 | 15.2% (inactive)
28 | Cc1ccc(-c2cc(-c3ccccc3Cl)c(C#N)c(N)n2)o1 | 20.7% (inactive)
29 | CCOC(=O)C(C)Oc1ccc(C2NC(=O)NC(C)=C2C(C)=O)cc1Br (stereo not drawn) | 8.9% (inactive)
30 | CC1=C(C(=O)N2CCOCC2)C(c2ccsc2)C2=C(CCCC2=O)N1 (stereo not drawn) | 4.5% (inactive)
31 | CCSC1=C(C#N)C2(CCCCC2)C(C#N)=C(N)N1 | 1.2% (inactive)
32 | Cc1ccccc1NS(=O)(=O)c1ccc2[nH]cc(C(=O)NCCCN3CCOCC3)c(=O)c2c1 | 3.9% (inactive)
33 | O=C(CSc1nnc(-c2c[nH]c3ccccc23)o1)N(Cc1ccccc1)c1ccc(F)cc1 | 53.4% (active)
34 | Cc1ccc(Cn2c(=N)c(C(=O)NCc3ccco3)cc3c(=O)n4ccccc4nc32)cc1 | -6.4% (inactive)
35 | CC1C(=O)C(C)C(c2cccs2)NC1c1cccs1 (stereo not drawn) | -4.9% (inactive)
36 | N=c1n(CCN2CCCCC2)c2ccccc2n1CC(O)c1cccc(Br)c1 (stereo not drawn) | 59.4% (active)
37 | CCc1nnc(NC(=O)CSc2nnc(-c3ccoc3C)n2-c2ccc(C)cc2)s1 | -6.5% (inactive)
38 | Cc1ccc2[nH]c3c(N4CCN(Cc5ccc6c(c5)OCO6)CC4)ncnc3c2c1 | 34.4% (inactive)
39 | Cc1occc1-c1nnc(SCC(=O)N2CCCc3ccccc32)n1Cc1ccco1 | -3.2% (inactive)
40 | Oc1ccc(CNc2ccccc2)c2cccnc12 | 44.4% (inactive)
41 | N#CC1=C(N)OC2=C(C(=O)CCC2)C1c1ccc(OC(=O)N2CCOCC2)cc1 (stereo not drawn) | -4.6% (inactive)
42 | Cc1ccc(C)c(N2CCN(C(=O)c3ccc(CS(=O)(=O)c4ccccc4C)o3)CC2)c1 | 52.8% (active)
43 | Cc1ccccc1Cn1c(=O)n(CCCC(=O)NCc2ccco2)c(=O)c2ccccc21 | -20.6% (inactive)
44 | CCS(=O)(=O)N1CCN(c2cccc(C)c2C)CC1 | -2.5% (inactive)
45 | CN(C)c1nc(N)nc(CSc2nnnn2C)n1 | 8.9% (inactive)
46 | CCOC(=O)CSC1=C(C#N)C(c2ccccc2C)C2=C(CCCC2=O)N1 (stereo not drawn) | 0.9% (inactive)
47 | Cc1cc(NC(=O)CN2CCN(c3ncccn3)CC2)no1 | -2.6% (inactive)
48 | CCOc1c(OC)cccc1C1CC(=O)Nc2cc3c(cc21)OCCO3 (stereo not drawn) | 8.9% (inactive)
49 | O=C(Nc1cccc(C(F)(F)F)c1)c1cccnc1N1CCN(CCO)CC1 | -13.4% (inactive)
50 | CCOC(=O)c1nc(-c2ccc3c(c2)OCO3)[nH]c1C | 5.4% (inactive)

Row | SMILES | cytotoxicity
51 | CN1C(=O)CC(C(=O)Nc2ccc(F)cc2)SC1=Nc1ccc2c(c1)OCO2 (stereo not drawn) | 12.5% (inactive)
52 | COc1cc(NS(=O)(=O)c2cc(C)ccc2OC)c(OC)cc1Cl | 4% (inactive)
53 | Cc1c(C(=O)O)[nH]c2c1C(=O)CC(c1ccccc1)C2 (stereo not drawn) | -8.9% (inactive)
54 | c1cc2c(cc1Nc1nc(-c3ccc4c(c3)OCO4)cs1)OCCO2 | 56.7% (active)
55 | C=CCn1c2ccccc2c2nnc(SCN3C(=O)c4ccccc4C3=O)nc21 | 7.6% (inactive)
56 | Cc1ccc(C(=O)C(C)OC(=O)C2CC(=O)N(C3CCCCC3)C2)cc1 (stereo not drawn) | -11.4% (inactive)
57 | CN(C)S(=O)(=O)n1cnc(-c2ccccc2)c1-c1ccccc1 | -11.5% (inactive)
58 | CCn1c2ccccc2c2cc(NC(=O)CSc3nnnn3-c3ccccc3)ccc21 | 5.6% (inactive)
59 | CCOC(=O)/C=C1\NC(C)(C)Cc2cc(OC)c(O)cc21 | 5.5% (inactive)
60 | Nc1c(NCCCN2CCOCC2)c2ccccc2oc1=O | 6.2% (inactive)
61 | Cc1ccc(CNC(=O)C2C3C=CC(C3)C2C(=O)O)cc1 (stereo not drawn) | 1.9% (inactive)
62 | Cc1ccc(-c2cc(C(=O)N3CCOCC3)c3ccccc3n2)cc1 | 1.8% (inactive)
63 | CC1CCCC(NC(=O)CSc2nnc(N)s2)C1C (stereo not drawn) | -4.3% (inactive)
64 | COc1ccc(C2=CC(c3ccc(C)cc3)n3nnnc3N2)cc1 (stereo not drawn) | -4.4% (inactive)
65 | COc1ccc(Nc2nc(-c3sc(N)nc3C)cs2)cc1 | 58% (active)
66 | C=CCNc1nnc(SC2CC(=O)N(c3ccc(OC)cc3)C2=O)s1 (stereo not drawn) | 77.3% (active)
67 | O=C(NCCCN1CCOCC1)c1ccc(CS(=O)(=O)c2cccc(C(F)(F)F)c2)o1 | -4.8% (inactive)
68 | COc1ccccc1NC(=O)N(Cc1ccco1)Cc1cc2cc(C)cc(C)c2[nH]c1=O | 74.7% (active)
69 | COc1ccc(CCn2c(C)ccc2C)cc1OC | -8.8% (inactive)
70 | CN1CCN(S(=O)(=O)c2ccc(NC(=O)c3ccc(Br)o3)cc2)CC1 | -14.1% (inactive)
71 | O=C(c1c(Cl)nc2sccn12)N1CCN(c2cccc(Cl)c2)CC1 | 64.5% (active)
72 | c1ccc(Nc2ncnc3c2oc2ccccc23)cc1 | -10% (inactive)
73 | O=C(c1cc(-c2cccs2)on1)N1CCN(c2ccc(F)cc2)CC1 | 13.6% (inactive)
74 | N#CC1=C(N)Oc2cc(O)ccc2C1c1ccncc1 (stereo not drawn) | -1.3% (inactive)
75 | COc1ccc(C(N)=O)cc1NC(=O)CC(O)(C(F)(F)F)C(F)(F)F | -2% (inactive)

Row | SMILES | cytotoxicity
76 | CCC1Oc2ccc(C)cc2N(CC(=O)NCCC2=CCCCC2)C1=O (stereo not drawn) | 0% (inactive)
77 | CC(=O)N1C(=O)C2(Nc3ccccc3N2)c2ccccc21 | 2.8% (inactive)
78 | COc1ccc(Nc2nc3ccccc3nc2C)cc1 | 20% (inactive)
79 | OCCN1CCN(C(c2cccs2)c2ccc3cccnc3c2O)CC1 (stereo not drawn) | 83.8% (active)
80 | Cc1noc(C)c1COC(=O)C1CC(O)CN1S(=O)(=O)c1ccc(Cl)cc1 (stereo not drawn) | -5.6% (inactive)
81 | COc1ccc(C(CC(=O)O)NS(=O)(=O)c2ccc(C)cc2)cc1OC (stereo not drawn) | -5.1% (inactive)
82 | CC(C)OC(=O)CSc1nc(N)c(C#N)c(-c2cccs2)c1C#N | 5% (inactive)
83 | COc1ccc(-c2nnc(SCCc3ccccc3)n2N)cc1 | 4.3% (inactive)
84 | Cc1ccc(C)c(NC(=O)CN(C)S(=O)(=O)c2ccc(F)cc2)c1 | -4.8% (inactive)
85 | CCOC(=O)Cn1cnc2c(nnn2Cc2ccc(Cl)cc2)c1=O | -1% (inactive)
86 | Cc1ccc2cccc(OC(=O)c3ccc4c(c3)OCCO4)c2n1 | 54.5% (active)
87 | COc1ccc2[nH]c(=O)c(CN(Cc3ccco3)C(=O)c3ccccc3)cc2c1 | -1.9% (inactive)
88 | CCOC(=O)C1CCN(c2ncnc3c2oc2ccc(Cl)cc23)CC1 | 6.4% (inactive)
89 | CCn1c(SCC(=O)Nc2ccc3c(c2)OCCO3)nnc1-c1ccco1 | 5.8% (inactive)
90 | COc1ccc(CNC(=O)Cc2ccc(OC)c(S(=O)(=O)N3CCOCC3)c2)cc1 | 3.6% (inactive)
91 | O=C(COn1nnc2ccc(Cl)cc21)NCc1ccccc1 | 3.7% (inactive)
92 | Cc1cccc(C2CC(c3ccccc3)Nc3ncnn32)c1 (stereo not drawn) | 0% (inactive)
93 | CCOC(=O)N1CCN(C(=O)CCc2nc3sc4c(c3c(=O)[nH]2)CCCC4)CC1 | 4.1% (inactive)
94 | O=C(Nc1ccc(-n2cnnn2)cc1)C1CCC1 | -4.6% (inactive)
95 | FC(F)(F)c1cc(-c2ccco2)nc(-n2nnc3ccccc32)n1 | 3.9% (inactive)
96 | C=CCN1C(=Nc2ccccc2)SC/C1=C\C(=O)OC | -1.6% (inactive)
97 | O=C(NCc1ccco1)C(c1cccnc1)N(C(=O)Cn1nnc2ccccc21)c1ccc(F)cc1 (stereo not drawn) | 9.8% (inactive)
98 | COc1cc(C(=O)N2CCN(c3ccc(C)cc3C)CC2)cc(OC)c1OC | 28.6% (inactive)
